PubChem BioAssay (NCATS)
Unmarked numbers belong to inactive results. Results filed as inconclusive are left out. Active and inactive are the calls of the source. Unless noted, calls follow the shape of the dose curve; as a rule, active = well fitted curve in either direction with a large enough effect (not every such curve was filed as active); inconclusive = small, poorly fitted or top-dose-only effect, or another doubt; inactive = flat fitted curve, though single readings scatter.

Experiments:
[1] = biological target: Lysosomal acid glucosylceramidase (Homo sapiens) (UniProt P04062); assay: Glucocerebrosidase-p2 (AID 348; in the data active = potency below about 10 µM; also: potency is read from the fitted curve at half-maximal effect); conditions: purified GBA, blue fluorogenic substrate, 40 min
In short: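 Compounds titrated from 0.6 nM upwards against 0.2 nM enzyme in pH 5.9 citric acid/KH2PO4, taurocholate, tween-20; blue fluorogenic substrate 80 uM, 40 min room temperature, stopped and read Ex 365/Em 440 for AC50.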

[2] = biological target: Cytochrome P450 1A2 (Homo sapiens) (UniProt P05177); assay: p450-cyp1a2 (AID 410; calls by dose curve; also: potency is read from the fitted curve at half-maximal effect;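 as to activity change, negative = inhibition: -100% = full effect of reference inhibitor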); conditions: recombinant CYP1A2, luciferin-ME demethylation, luminescence; series mostly up to 57 µM
In short: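 Luminescent readout of luciferin formed from Luciferin-ME by human CYP1A2; data normalized against complete inhibition by 57 uM furafylline. Enzyme 20nM, substrate 100uM at Km, 100mM KPO4 buffer, 60 min reaction at room temperature.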

[3] = NFAT Signaling Pathway (AID 444); conditions: Jurkat NFAT-bla M1, carbachol, beta-lactamase ratio, 5 h; at 7.69 µM (top of the series) unless noted;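 also: carbachol stimulus at about its EC50 of 1 µM final; % is scaled to controls: 0 for no effect and ±100 for the full control effect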
In short: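 Read-out: CCF4 FRET ratio (460 nm/530 nm) after 1 h RT dye loading, used for %activity and AC50 from titration series. Cells: Jurkat NFAT-β-lactamase/M1 line, treated with compound plus 1 uM carbachol for 5 h, 37 °C.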

[4] = Stat Signaling Pathway (AID 446); conditions: ME-180 SIE beta-lactamase reporter, IL-6 stimulated, 5 h; at 7.69 µM (top of the series) unless noted;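 also: ME-180 cervical cancer cells given 40 pM IL-6 alongside compound; SIE-controlled beta-lactamase reporter measured as 460/530 nm FRET emission ratio; % is scaled to controls: 0 for no effect and ±100 for the full control effect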
In short: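 IL-6/STAT signaling read in ME-180 cells via an SIE beta-lactamase reporter. Stimulus was 40 pM IL-6 (its AC50) for 5 hrs, so both activation and inhibition register.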

[5] = biological target: Glucocorticoid receptor (Homo sapiens) (UniProt P04150); assay: GR-GFP Redistribution (AID 450;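 active = compounds whose dose series gives a full or clear partial fitted curve of increased nuclear translocation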; also: potency is read from the fitted curve at half-maximal effect); conditions: U2OS GR-GFP nuclear translocation, laser cytometry, 2 h
[6] = biological target: Glucocorticoid receptor (Homo sapiens) (UniProt P04150); assay: GR-EFC Redistribution (AID 451; calls by dose curve; also: potency is read from the fitted curve at half-maximal effect); conditions: CHO-K1 GR-EFC translocation, beta-gal luminescence, 2 h
In short: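 Translocation of GR-ED fusion to nuclear EA restores b-gal, read by luminescence after 1 h room-temperature detection. Engineered CHO-K1 biosensor cells, 1,000/well, exposed 2 h at 37 C to titrations up to 46 uM final.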

[7] = biological target: Mitogen-activated protein kinase 10 (Mus musculus) (UniProt Q61831); assay: JNK3 AlphaScreen Assay (AID 530); conditions: JNK3 lysate, c-Jun phosphorylation; series mostly up to 57.1 µM;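 also: kinase came from lysate of stimulated human HepG2 cells; signal reports phosphorylation of biotinylated GST-cJun 1-79 at Ser73 with 10 µM ATP; % is scaled to controls: 0 for no effect and ±100 for the full control effect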
In short: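 Compound titrations were preincubated 15 minutes at room temperature with substrate, antibody and pre-activated JNK3-containing HepG2 lysate. Reactions were started with 10 uM ATP and stopped with EDTA-containing bead buffer for AlphaScreen detection.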

[8] = biological target: 3',5'-cyclic-AMP phosphodiesterase 4B (Homo sapiens) (UniProt Q07343); assay: qHTS Assay for Inhibitors of PDE-IV (AID 607; active = well fitted activation curve with a large enough effect in the main read-out, with a control signal flat, not every such curve was filed as active; also: % of control where 0% means no effect); conditions: HEK293 ACTOne CNG channel cells, membrane potential fluorescence; series mostly up to 22.9 µM
In short: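 Live HEK293 cells with a modified cyclic nucleotide-gated (CNG) channel report intracellular cAMP via membrane-potential dye fluorescence (ex 535/em 590 nm). Endogenous PDE-IV was targeted. Compounds were tested at up to 22.9 uM final; RO 20-1724 100 uM served as control.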

[9] = biological target: Cytochrome P450 3A4 (Homo sapiens) (UniProt P08684); assay: qHTS Assay for Inhibitors and Substrates of Cytochrome P450 3A4 (AID 884; active = well fitted curve in the direction sought with a large enough effect; an effect the other way counts as inactive or inconclusive; also: nearly all actives have a fitted effect of over 50% in size; also: potency is read from the fitted curve at half-maximal effect); conditions: recombinant CYP3A4, Luciferin-PPXE luminescence; series mostly up to 57.1 µM
In short: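 20 nM human CYP3A4 with 25 uM Luciferin-PPXE (at KM) in 200 mM KPO4, preincubated 10 min with compound; NADPH regeneration started a 60 min RT reaction. Luciferin detected by luminescence, normalized to 57 uM ketoconazole as full inhibition.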

[10] = Primary qHTS for small molecule stabilizers of the endoplasmic reticulum resident proteome: Secreted ER Calcium Modulated Protein (SERCaMP) assay (AID 1508630; active = well fitted curve in the direction sought with a large enough effect; an effect the other way counts as inactive or inconclusive; also: % is scaled to controls: 0 for no effect and ±100 for the full control effect); conditions: SH-SY5Y GLuc-SERCaMP (Gaussia luciferase released on ER calcium loss) secretion, thapsigargin, luminescence; series mostly up to 38.4 µM
In short: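 GLuc-SERCaMP-expressing SH-SY5Y cells, pretreated 16 h with compound, are challenged with thapsigargin to empty ER calcium stores; after 4 h, coelenterazine is added directly to the medium and luminescence is imaged.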

[11] = biological target: Cytochrome P450 3A4 (Homo sapiens) (UniProt P08684); assay: qHTS Assay for Activators of Cytochrome P450 3A4 (AID 885; active = well fitted curve in the direction sought with a large enough effect; an effect the other way counts as inactive or inconclusive; also: nearly all actives have a fitted effect of over 65% in size; also: potency is read from the fitted curve at half-maximal effect); conditions: recombinant CYP3A4, Luciferin-PPXE luminescence, 60 min; series mostly up to 57.1 µM
In short: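 Quantitative HTS format: compounds preincubated with 20nM human CYP3A4 and Luciferin-PPXE substrate at KM, reaction started by NADPH regeneration, stopped after 60 min, luciferase luminescence read 20 min later.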

[12] = qHTS Assay for Identification of Small Molecule Agonists for Hypoxia Response Element Signaling Pathway (AID 914; active = well fitted activation curve with a large enough effect in the signal ratio, with a control signal flat, not every such curve was filed as active; the % refers to the signal ratio; also: potency is read from the fitted curve at half-maximal effect); conditions: ME-180 HRE-bla reporter, beta-lactamase ratio, CoCl2, 17 h; activation: active compounds read high
In short: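 HRE-bla ME-180 cells, overnight plating in Opti-MEM with 0.5% dialyzed FBS; cpd titration + EC50 CoCl2, 17 h, 37 degrees Celsius; CCF4 2.5 h RT; 460/530 nm ratio; AC50.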

[13] = AP1 Signaling Pathway (AID 357); conditions: ME-180 (cervical carcinoma) AP-1-bla reporter, EGF-induced, beta-lactamase ratio, 5 h; at 7.69 µM (top of the series) unless noted
In short: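 Modulation of EGF-driven AP-1 transcription was assessed with a beta-lactamase reporter in ME-180 cells. Compound and EC50 EGF were co-incubated 5 hours at 37 °C before 2.5-hour CCF4 loading at room temperature and dual-emission reading.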

Chain of Cytochrome P450 1A2 (Homo sapiens) (P05177 whole entry, looked up): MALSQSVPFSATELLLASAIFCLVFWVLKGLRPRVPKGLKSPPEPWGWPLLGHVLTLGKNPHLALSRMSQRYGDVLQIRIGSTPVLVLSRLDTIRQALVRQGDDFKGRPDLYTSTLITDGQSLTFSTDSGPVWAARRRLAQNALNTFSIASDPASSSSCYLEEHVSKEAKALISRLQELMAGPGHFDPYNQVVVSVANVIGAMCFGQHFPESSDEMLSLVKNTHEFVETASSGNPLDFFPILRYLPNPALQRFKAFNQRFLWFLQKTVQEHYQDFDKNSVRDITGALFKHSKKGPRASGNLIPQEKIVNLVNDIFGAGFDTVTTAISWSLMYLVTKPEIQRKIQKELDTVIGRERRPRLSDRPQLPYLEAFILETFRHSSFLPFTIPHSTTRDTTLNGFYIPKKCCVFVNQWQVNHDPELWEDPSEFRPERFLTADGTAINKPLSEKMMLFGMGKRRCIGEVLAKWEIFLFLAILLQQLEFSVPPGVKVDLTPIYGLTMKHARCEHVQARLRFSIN
Chain of Glucocorticoid receptor (Homo sapiens) (P04150 whole entry, looked up, the tested form may be a part): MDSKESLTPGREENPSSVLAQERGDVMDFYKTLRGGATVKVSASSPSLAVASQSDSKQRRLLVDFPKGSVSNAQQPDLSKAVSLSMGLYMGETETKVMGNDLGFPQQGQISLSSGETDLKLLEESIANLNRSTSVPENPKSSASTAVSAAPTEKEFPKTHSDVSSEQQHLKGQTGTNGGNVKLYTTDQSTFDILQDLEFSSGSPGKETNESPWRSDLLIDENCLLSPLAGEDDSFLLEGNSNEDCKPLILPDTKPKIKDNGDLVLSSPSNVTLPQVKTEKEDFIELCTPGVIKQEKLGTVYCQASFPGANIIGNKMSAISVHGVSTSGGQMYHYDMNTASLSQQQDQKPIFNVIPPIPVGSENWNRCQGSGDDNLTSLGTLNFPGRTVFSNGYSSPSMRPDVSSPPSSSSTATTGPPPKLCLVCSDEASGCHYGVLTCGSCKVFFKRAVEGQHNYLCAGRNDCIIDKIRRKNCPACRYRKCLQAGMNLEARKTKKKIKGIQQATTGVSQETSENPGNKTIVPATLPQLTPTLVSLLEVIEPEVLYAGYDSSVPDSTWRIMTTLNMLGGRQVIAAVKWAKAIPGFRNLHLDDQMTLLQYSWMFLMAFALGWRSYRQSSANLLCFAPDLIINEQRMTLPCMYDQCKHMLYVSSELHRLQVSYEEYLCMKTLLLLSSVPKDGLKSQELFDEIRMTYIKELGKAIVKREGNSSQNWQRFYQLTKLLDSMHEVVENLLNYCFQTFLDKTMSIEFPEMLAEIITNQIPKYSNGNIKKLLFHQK
Chain of 3',5'-cyclic-AMP phosphodiesterase 4B (Homo sapiens) (Q07343 whole entry, looked up): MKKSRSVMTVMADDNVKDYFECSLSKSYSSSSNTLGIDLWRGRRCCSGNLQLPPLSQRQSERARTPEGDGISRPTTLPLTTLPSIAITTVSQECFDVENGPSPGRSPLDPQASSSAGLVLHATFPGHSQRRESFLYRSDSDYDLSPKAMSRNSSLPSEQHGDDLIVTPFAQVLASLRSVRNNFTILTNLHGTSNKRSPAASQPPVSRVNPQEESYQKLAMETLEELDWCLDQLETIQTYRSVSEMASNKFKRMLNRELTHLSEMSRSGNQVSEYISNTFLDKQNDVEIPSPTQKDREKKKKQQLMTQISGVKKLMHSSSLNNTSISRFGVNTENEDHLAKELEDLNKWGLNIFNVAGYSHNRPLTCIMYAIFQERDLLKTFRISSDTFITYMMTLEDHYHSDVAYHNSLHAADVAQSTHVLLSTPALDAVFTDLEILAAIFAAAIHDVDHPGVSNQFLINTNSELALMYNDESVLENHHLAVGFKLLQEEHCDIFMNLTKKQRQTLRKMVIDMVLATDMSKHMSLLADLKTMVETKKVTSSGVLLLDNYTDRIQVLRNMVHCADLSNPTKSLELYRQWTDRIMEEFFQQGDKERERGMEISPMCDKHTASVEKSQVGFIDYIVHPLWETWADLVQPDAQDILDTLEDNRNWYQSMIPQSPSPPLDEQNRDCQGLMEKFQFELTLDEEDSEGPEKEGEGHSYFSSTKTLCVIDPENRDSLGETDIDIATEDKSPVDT
Chain of Lysosomal acid glucosylceramidase (Homo sapiens) (P04062 whole entry, looked up): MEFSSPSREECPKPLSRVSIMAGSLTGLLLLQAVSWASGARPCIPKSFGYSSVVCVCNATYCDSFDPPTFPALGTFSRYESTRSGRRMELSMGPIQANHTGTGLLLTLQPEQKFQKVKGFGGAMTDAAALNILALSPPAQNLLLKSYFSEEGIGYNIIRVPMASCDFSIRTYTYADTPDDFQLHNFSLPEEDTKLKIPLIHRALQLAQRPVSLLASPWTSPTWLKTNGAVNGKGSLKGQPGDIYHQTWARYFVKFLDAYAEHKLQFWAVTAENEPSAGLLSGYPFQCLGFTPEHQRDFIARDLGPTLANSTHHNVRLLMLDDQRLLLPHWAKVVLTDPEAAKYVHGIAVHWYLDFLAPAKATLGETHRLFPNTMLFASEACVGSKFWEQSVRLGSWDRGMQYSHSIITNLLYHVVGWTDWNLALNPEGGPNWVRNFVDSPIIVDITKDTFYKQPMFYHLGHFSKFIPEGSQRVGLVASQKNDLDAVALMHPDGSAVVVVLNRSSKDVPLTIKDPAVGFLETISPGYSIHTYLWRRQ
Chain of Cytochrome P450 3A4 (Homo sapiens) (P08684 whole entry, looked up): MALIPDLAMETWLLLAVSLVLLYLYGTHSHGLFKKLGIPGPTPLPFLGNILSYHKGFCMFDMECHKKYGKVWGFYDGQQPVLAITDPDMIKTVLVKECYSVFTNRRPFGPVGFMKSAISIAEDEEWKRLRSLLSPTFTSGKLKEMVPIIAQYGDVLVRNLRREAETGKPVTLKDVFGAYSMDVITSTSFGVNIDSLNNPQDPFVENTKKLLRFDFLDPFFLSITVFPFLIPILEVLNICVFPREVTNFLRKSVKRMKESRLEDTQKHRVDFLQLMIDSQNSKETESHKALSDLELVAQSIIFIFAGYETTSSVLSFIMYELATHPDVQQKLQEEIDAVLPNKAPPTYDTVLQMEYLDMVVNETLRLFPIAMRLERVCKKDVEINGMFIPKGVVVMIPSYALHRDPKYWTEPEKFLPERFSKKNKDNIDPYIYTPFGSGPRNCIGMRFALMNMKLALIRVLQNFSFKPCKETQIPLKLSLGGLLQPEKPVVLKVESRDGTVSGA

Cn1c(=O)c(-c2ccccc2)nc2cnc(Oc3ccccc3)nc21
Potency [1]: > 11.4 µM
Potency [2]: 2 µM (active)
activity change, negative = inhibition [3]: 7.65%
activity, negative = inhibition [4]: -0.677%
Potency [5]: > 9.22 µM
Potency [6]: > 46 µM
Potency [7]: inactive
Potency [8]: inactive
Potency [9]: inactive
outcome [10]: inactive

COc1ccc(Oc2ncc3nc(-c4cccs4)c(=O)n(Cc4cccc(OC)c4)c3n2)cc1
Potency [1]: > 11.4 µM
Potency [2]: inactive
activity change, negative = inhibition [3]: -5.95%
Potency [5]: > 9.22 µM
Potency [6]: > 46 µM
Potency [9]: 3.98 µM (active)
Potency [11]: inactive
Potency [12]: 3.16 µM (active)
outcome [10]: inactive

CCNc1ncc2nc(-c3ccccc3)c(=O)n(-c3ccc(OC)cc3)c2n1
Potency [1]: > 11.4 µM
activity change, negative = inhibition [13]: 27.6%
Potency [5]: > 9.22 µM
Potency [6]: > 46 µM
Potency [7]: inactive
Potency [12]: 3.16 µM (active)
outcome [10]: inactive

CCNc1ncc2nc(-c3ccc(Cl)cc3)c(=O)n(-c3ccccc3)c2n1
Potency [1]: > 11.4 µM
Potency [2]: 1 µM (active)
Potency [5]: > 9.22 µM
Potency [6]: > 46 µM
Potency [7]: inactive
outcome [10]: inactive

Cn1c(=O)c(-c2ccc(Cl)cc2)nc2cnc(Oc3ccccc3)nc21
Potency [1]: > 11.4 µM
Potency [2]: 0.2 µM (active)
activity, negative = inhibition [4]: 2.85%
Potency [5]: > 9.22 µM
Potency [6]: > 46 µM
Potency [7]: inactive
Potency [8]: inactive
Potency [9]: inactive
Potency [11]: 20 µM (active)
outcome [10]: inactive

O=C(c1cccc(F)c1)N1CCC2(CCCN(Cc3cc(C(F)(F)F)cc(C(F)(F)F)c3)C2)CC1
Potency [1]: > 11.4 µM
Potency [2]: inactive
activity, negative = inhibition [4]: 3.76%
Potency [6]: > 46 µM
Potency [7]: inactive
Potency [8]: inactive
Potency [11]: inactive
outcome [10]: inactive

O=C(c1ccncc1)N1CCC2(CC1)CN(c1ccc(-c3ccccc3)cc1)C2
Potency [1]: > 11.4 µM
Potency [2]: inactive
activity change, negative = inhibition [3]: 17.4%
activity, negative = inhibition [4]: -19.8%
Potency [6]: > 46 µM
Potency [7]: inactive
Potency [8]: inactive
Potency [11]: inactive
outcome [10]: inactive

O=C(Oc1ccccc1)N1CCC2(CCCN(c3cccc(-c4ccccc4)c3)C2)CC1
Potency [1]: > 11.4 µM
Potency [2]: inactive
activity change, negative = inhibition [3]: -27.7%
activity, negative = inhibition [4]: 2.68%
Potency [6]: > 46 µM
Potency [7]: inactive
Potency [8]: inactive
Potency [11]: inactive
outcome [10]: inactive

COc1ccc(C(=O)N2CCC3(CCCN(Cc4nccs4)C3)CC2)cc1
Potency [1]: > 11.4 µM
activity change, negative = inhibition [13]: -4.03%
activity, negative = inhibition [4]: -4.62%
Potency [6]: > 46 µM
Potency [7]: inactive
Potency [8]: inactive
Potency [11]: inactive
outcome [10]: inactive

CCNc1ncc2nc(-c3ccc(Cl)cc3)c(=O)n(C3CC3)c2n1
Potency [1]: > 11.4 µM
Potency [2]: 0.501 µM (active)
activity change, negative = inhibition [3]: -4.85%
Potency [5]: > 9.22 µM
Potency [6]: > 46 µM
Potency [7]: inactive
Potency [8]: inactive
Potency [12]: 0.398 µM (active)
outcome [10]: inactive
